# From PubChem BioAssay (EPA / NIEHS)
# “And” between values parts separate entries of the source, which are not always exact repeats. Equal entries are not always repeated. The source holds several records for some structures; these can differ, active in one and inactive in another. The source made the active and inactive calls. The calls were made as follows: active = hit-call score of the fitted dose curve at least 0.9, where 1 is the maximum; inactive = score below 0.9.
# Read-out: KRT18 (gene 3875)
# Assay: BSK_BE3C_Keratin818: BioMAP Diversity Plus: BE3C Assay for Keratin 818 Biomarker Activity (AID 2284282)
# Conditions: primary human bronchial epithelial cells
# Summary of the method: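 Keratin 8/18 levels, detected by ELISA, served as the endpoint after 24 h chemical exposure of primary human bronchial epithelial cells. Gain of signal relative to DMSO negative control defined activity.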
Structure (SMILES),outcome,AC50
O=CN1CCOCC1,inactive,–
CCCCCCC(CO)CCCC (configuration not stated),inactive,–
C=CC(C)(O)CCC=C(C)C (configuration not stated),inactive,–
O=C(Nc1ccc2c(O)c(N=Nc3ccc(N=Nc4ccc(S(=O)(=O)O)cc4)cc3)c(S(=O)(=O)O)cc2c1)c1ccccc1,inactive,–
CC(CN=Cc1ccccc1O)N=Cc1ccccc1O (configuration not stated),inactive,–
CC1(C)CCC[C@]2(C)[C@H]3CCO[C@]3(C)CC[C@@H]12,inactive,30.8 µM (active)
CCOC(=O)C(C#N)=C(c1ccccc1)c1ccccc1,inactive,–

# Read-out: Matrix Metallopeptidase 9 (MMP9), MMP9 (gene 4318)
# Assay: BSK_BE3C_MMP9: BioMAP Diversity Plus: BE3C Assay for Matrix Metallopeptidase 9 (MMP9) Biomarker Activity (AID 2284283)
# Conditions: primary human bronchial epithelial cells
# Summary of the method: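 MMP9 is measured by ELISA after a 24 h compound exposure of primary human bronchial epithelial cultures. Parallel SRB staining gives overt cytotoxicity. Values fitted in the positive direction against DMSO.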
Structure (SMILES),outcome,AC50
O=CN1CCOCC1,inactive,–
CCCCCCC(CO)CCCC (configuration not stated),inactive,–
C=CC(C)(O)CCC=C(C)C (configuration not stated),inactive,–
O=C(Nc1ccc2c(O)c(N=Nc3ccc(N=Nc4ccc(S(=O)(=O)O)cc4)cc3)c(S(=O)(=O)O)cc2c1)c1ccccc1,inactive,–
CC(CN=Cc1ccccc1O)N=Cc1ccccc1O (configuration not stated),inactive,–
CC1(C)CCC[C@]2(C)[C@H]3CCO[C@]3(C)CC[C@@H]12,inactive,31.6 µM (active)
CCOC(=O)C(C#N)=C(c1ccccc1)c1ccccc1,inactive,–

# Read-out: Plasminogen activator inhibitor-1 (PAI1), SERPINE1 (gene 5054)
# Assay: BSK_CASM3C_PAI1: BioMAP Diversity Plus: CASM3C Assay for Plasminogen activator inhibitor-1 (PAI1) Biomarker Activity (AID 2284284);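 also: PAI-1 protein level measured by ELISA 24 h after dosing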
# Conditions: primary human coronary artery smooth muscle cells
row,Structure (SMILES),outcome
1,O=CN1CCOCC1,inactive
2,CCCCCCC(CO)CCCC (configuration not stated),inactive
3,C=CC(C)(O)CCC=C(C)C (configuration not stated),inactive
4,O=C(Nc1ccc2c(O)c(N=Nc3ccc(N=Nc4ccc(S(=O)(=O)O)cc4)cc3)c(S(=O)(=O)O)cc2c1)c1ccccc1,inactive
5,CC(CN=Cc1ccccc1O)N=Cc1ccccc1O (configuration not stated),inactive
6,CC1(C)CCC[C@]2(C)[C@H]3CCO[C@]3(C)CC[C@@H]12,inactive
7,CCOC(=O)C(C#N)=C(c1ccccc1)c1ccccc1,inactive

# Read-out: Monocyte Chemoattractant Protein-1 (MCP1), CCL2 (gene 6347)
# Assay: BSK_hDFCGF_MCP1: BioMAP Diversity Plus: hDFCGF Assay for Monocyte Chemoattractant Protein-1 (MCP1) Biomarker Activity (AID 2284285)
# Conditions: primary human foreskin fibroblasts
# Summary of the method: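 MCP-1 ELISA readout was taken 24 hours after dosing primary human dermal fibroblasts in the hDFCGF system, with DMSO as baseline. Parallel sulforhodamine B staining of total protein tracked overt cytotoxicity.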
Structure (SMILES),outcome,AC50
O=CN1CCOCC1,inactive,–
CCCCCCC(CO)CCCC (configuration not stated),–,30.9 µM (active) and 35 µM (active)
C=CC(C)(O)CCC=C(C)C (configuration not stated),inactive,–
O=C(Nc1ccc2c(O)c(N=Nc3ccc(N=Nc4ccc(S(=O)(=O)O)cc4)cc3)c(S(=O)(=O)O)cc2c1)c1ccccc1,inactive,–
CC(CN=Cc1ccccc1O)N=Cc1ccccc1O (configuration not stated),inactive,–
CC1(C)CCC[C@]2(C)[C@H]3CCO[C@]3(C)CC[C@@H]12,–,30.6 µM (active) and 30.5 µM (active)
CCOC(=O)C(C#N)=C(c1ccccc1)c1ccccc1,inactive,–

# Read-out: Intercellular Adhesion Molecule 1 (ICAM1), ICAM1 (gene 3383)
# Assay: BSK_hDFCGF_ICAM1: BioMAP Diversity Plus: hDFCGF Assay for Intercellular Adhesion Molecule 1 (ICAM1) Biomarker Activity (AID 2284287)
# Conditions: primary human foreskin fibroblasts
# Summary of the method: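 ICAM-1 ELISA readout 24 h after dosing, DMSO as baseline, in human dermal foreskin fibroblast cultures. Cytotoxicity checked in parallel wells by SRB staining (0.1% SRB, 10% TCA fixation, 560 nm).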
Structure (SMILES),outcome,AC50
O=CN1CCOCC1,inactive,–
CCCCCCC(CO)CCCC (configuration not stated),–,35.6 µM (active) and 34.7 µM (active)
C=CC(C)(O)CCC=C(C)C (configuration not stated),inactive,–
O=C(Nc1ccc2c(O)c(N=Nc3ccc(N=Nc4ccc(S(=O)(=O)O)cc4)cc3)c(S(=O)(=O)O)cc2c1)c1ccccc1,inactive,–
CC(CN=Cc1ccccc1O)N=Cc1ccccc1O (configuration not stated),inactive,–
CC1(C)CCC[C@]2(C)[C@H]3CCO[C@]3(C)CC[C@@H]12,–,37.5 µM (active) and 37.8 µM (active)
CCOC(=O)C(C#N)=C(c1ccccc1)c1ccccc1,inactive,–

# Read-out: TIMP metallopeptidase inhibitor 2 (TIMP2), TIMP2 (gene 7077)
# Assay: BSK_hDFCGF_TIMP2: BioMAP Diversity Plus: hDFCGF Assay for TIMP metallopeptidase inhibitor 2 (TIMP2) Biomarker Activity (AID 2284289)
# Conditions: primary human foreskin fibroblasts
# Summary of the method: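 Primary human foreskin fibroblasts in the hDFCGF system, dosed for 24 h; TIMP-2 level measured by ELISA, fitted in the positive direction against DMSO; cytotoxicity checked in parallel by sulforhodamine B total protein staining.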
Structure (SMILES),outcome,AC50
O=CN1CCOCC1,inactive,–
CCCCCCC(CO)CCCC (configuration not stated),–,30.6 µM (active) and 37.3 µM (active)
C=CC(C)(O)CCC=C(C)C (configuration not stated),inactive,–
O=C(Nc1ccc2c(O)c(N=Nc3ccc(N=Nc4ccc(S(=O)(=O)O)cc4)cc3)c(S(=O)(=O)O)cc2c1)c1ccccc1,inactive,–
CC(CN=Cc1ccccc1O)N=Cc1ccccc1O (configuration not stated),inactive,–
CC1(C)CCC[C@]2(C)[C@H]3CCO[C@]3(C)CC[C@@H]12,–,36.4 µM (active) and 37.9 µM (active)
CCOC(=O)C(C#N)=C(c1ccccc1)c1ccccc1,inactive,–

# Read-out: Thrombomodulin, THBD (gene 7056)
# Assay: BSK_LPS_Thrombomodulin: BioMAP Diversity Plus: LPS Assay for Thrombomodulin Biomarker Activity (AID 2284296)
# Conditions: primary human HUVEC with PBMC
# Summary of the method: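 Thrombomodulin on the surface of LPS-activated endothelial/PBMC co-cultures was quantified by ELISA at 24 hours post-dosing, with DMSO as baseline. Parallel SRB total-protein staining flagged overt cytotoxicity.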
row,Structure (SMILES),outcome
1,O=CN1CCOCC1,inactive
2,CCCCCCC(CO)CCCC (configuration not stated),inactive
3,C=CC(C)(O)CCC=C(C)C (configuration not stated),inactive
4,O=C(Nc1ccc2c(O)c(N=Nc3ccc(N=Nc4ccc(S(=O)(=O)O)cc4)cc3)c(S(=O)(=O)O)cc2c1)c1ccccc1,inactive
5,CC(CN=Cc1ccccc1O)N=Cc1ccccc1O (configuration not stated),inactive
6,CC1(C)CCC[C@]2(C)[C@H]3CCO[C@]3(C)CC[C@@H]12,inactive
7,CCOC(=O)C(C#N)=C(c1ccccc1)c1ccccc1,inactive

# Test system: not listed separately
# Assay: IUF_NPC2c_oligodendrocyte_migration_120hr: Leibniz Research Institute for Environmental Medicine (IUF) 120-hour Neural Progenitor Cell Migration Assay for Oligodendrocyte Migration (NPC2c) (AID 2284297);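 also: O4-positive oligodendrocyte migration distance divided by radial glia migration distance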
# Conditions: not given
# Summary of the method: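 Exposure runs 5 days from differentiation onset at 37C, seven concentrations plus solvent control, DMSO at most 0.1%, applied to primary hNPC spheres on laminin. After fixation, O4 immunostaining gives oligodendrocyte distance from the sphere core, relative to radial glia migration.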
Structure (SMILES),outcome,AC50
COCCOCCOCCO,inactive,–
Oc1c(Cl)cc(Cl)c(Cl)c1Cc1c(O)c(Cl)cc(Cl)c1Cl,–,124 nM (active)
COCCc1ccc(OCC(O)CNC(C)C)cc1 (configuration not stated),inactive,–
CN(C)CCOC(C)(c1ccccc1)c1ccccn1 (configuration not stated),inactive,–

# Test system: not listed separately
# Assay: IUF_NPC2a_radial_glia_migration_120hr: Leibniz Research Institute for Environmental Medicine (IUF) 120-hour Neural Progenitor Cell Migration Assay for Radial Glia Migration (NPC2a) (AID 2284298)
# Conditions: not given
# Summary of the method: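 Migration distance in um, sphere core edge to migration-area edge, derived by nuclei-density algorithm from Hoechst images after 120 h compound exposure. Primary hNPC spheres differentiated on poly-D-lysine/laminin in N2 medium, 37C; medium half-replaced day 3.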
Structure (SMILES),outcome,AC50
COCCOCCOCCO,inactive,–
Oc1c(Cl)cc(Cl)c(Cl)c1Cc1c(O)c(Cl)cc(Cl)c1Cl,–,272 nM (active)
COCCc1ccc(OCC(O)CNC(C)C)cc1 (configuration not stated),inactive,–
CN(C)CCOC(C)(c1ccccc1)c1ccccn1 (configuration not stated),inactive,–

# Test system: not listed separately
# Assay: IUF_NPC2a_radial_glia_migration_72hr: Leibniz Research Institute for Environmental Medicine (IUF) 72-hour Neural Progenitor Cell Migration Assay for Radial Glia Migration (NPC2a) (AID 2284299)
# Conditions: not given
# Summary of the method: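 Single 0.3 mm neurospheres were plated per well in N2 differentiation medium and exposed from the start of differentiation. After 72 hours, brightfield images were taken and radial glia migration from the sphere core edge was measured manually in four directions, averaged per well.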
Structure (SMILES),outcome,AC50
COCCOCCOCCO,inactive,–
Oc1c(Cl)cc(Cl)c(Cl)c1Cc1c(O)c(Cl)cc(Cl)c1Cl,–,380 nM (active)
COCCc1ccc(OCC(O)CNC(C)C)cc1 (configuration not stated),inactive,–
CN(C)CCOC(C)(c1ccccc1)c1ccccn1 (configuration not stated),inactive,–

# Test system: not listed separately
# Assay: IUF_NPC2b_neuronal_migration_120hr: Leibniz Research Institute for Environmental Medicine (IUF) 120-hour Neural Progenitor Cell Migration Assay for Neuron Migration (NPC2b) (AID 2284300)
# Conditions: not given
# Summary of the method: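 TUBB3-positive neurons are imaged after 120 h of differentiation, and their mean distance from the sphere edge is normalised to radial glia migration. Single 0.3 mm fetal hNPC spheres on poly-D-lysine/laminin received 7 compound concentrations, ≤0.1% DMSO, refreshed at day 3.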
Structure (SMILES),outcome,AC50
COCCOCCOCCO,inactive,–
Oc1c(Cl)cc(Cl)c(Cl)c1Cc1c(O)c(Cl)cc(Cl)c1Cl,–,566 nM (active)
COCCc1ccc(OCC(O)CNC(C)C)cc1 (configuration not stated),inactive,–
CN(C)CCOC(C)(c1ccccc1)c1ccccn1 (configuration not stated),inactive,–
